Assay outcomes deposited in PubChem by several laboratories.
LANA-H2B inh: blocks KSHV LANA binding to histone H2A/H2B; AID 2629; cell-free LANA-H2A/H2B peptide, fluorescence polarization; inhibition, % (test concentration not listed); actives 0.6% (n = 320,000); in the data active = inhibition mostly above about 10%, no sharp cut-off; inactive = mostly below about 6.7%
RTF Ca sens inh: cardiac RTF calcium desensitization. actives 0.12% (n = 340,000). IANBD-labeled cardiac RTF, Ca2+ fluorescence. P19429+P45379. inhibition, % at 7.15 µM;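 active = inhibition above the mean inhibition of all tested compounds plus 3 SD, cut at about 17% in these data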;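 also: assay run at fixed EC70 calcium of 1.6 mM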
RTF Ca sens act: cardiac RTF calcium sensitization; P19429+P45379; IANBD-labeled TnC RTF fluorescence at EC20 calcium; 0% EC20 calcium, 100% full calcium; activation, % at 7.2 µM; actives 0.24% (n = 340,000); AID 493008;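 active = activation above the mean over all tested compounds plus 3 SD, cut at about 30% in these data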;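 also: rise in fluorescence read as greater calcium sensitivity of cardiac thin filaments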
Keap1-Nrf2 PPI: disrupts human Keap1 binding to Nrf2 peptide. Q14145. Keap1 Kelch-Nrf2 peptide fluorescence polarization, 1536-well. inhibition, % at 9.4 µM. actives 0.15% (n = 340,000); in the data active = inhibition above about 12%;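 also: human Keap1 Kelch domain with fluorescein labeled Nrf2 9mer peptide probe; 0% = neutral control wells and 100% = peptide positive control; higher means more block of Keap1 binding to Nrf2 peptide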
Target sequence (Q14145 whole entry, looked up, the tested form may be a part): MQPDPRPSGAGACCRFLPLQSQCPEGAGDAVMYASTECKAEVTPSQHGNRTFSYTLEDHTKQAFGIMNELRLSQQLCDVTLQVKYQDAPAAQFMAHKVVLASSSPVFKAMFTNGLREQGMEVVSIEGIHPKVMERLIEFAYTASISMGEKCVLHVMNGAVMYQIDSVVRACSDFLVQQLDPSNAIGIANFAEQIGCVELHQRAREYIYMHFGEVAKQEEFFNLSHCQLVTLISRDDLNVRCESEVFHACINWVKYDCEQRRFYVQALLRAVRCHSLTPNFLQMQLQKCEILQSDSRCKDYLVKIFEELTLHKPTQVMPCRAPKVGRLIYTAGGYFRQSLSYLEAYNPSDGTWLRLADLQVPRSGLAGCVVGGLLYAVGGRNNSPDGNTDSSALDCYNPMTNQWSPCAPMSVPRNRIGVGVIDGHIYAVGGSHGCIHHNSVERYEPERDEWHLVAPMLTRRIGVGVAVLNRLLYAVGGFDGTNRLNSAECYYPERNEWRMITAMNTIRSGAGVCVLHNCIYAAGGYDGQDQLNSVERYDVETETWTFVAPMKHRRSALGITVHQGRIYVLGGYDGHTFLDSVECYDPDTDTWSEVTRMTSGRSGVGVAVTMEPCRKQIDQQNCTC
LANA DNA inh: KSHV C-LANA DNA binding inhibition; MBP-C-LANA/FAM-LBS DNA binding, fluorescence polarization; inhibition, % at 9 µM; actives 0.078% (n = 340,000);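 active = highest replicate inhibition at or above 60% at 9 µM, even if other replicates fall short; inactive = all replicates below 60% inhibition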;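 also: 0% = neutral control wells and 100% = 4 µM acridine orange control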
RTF Ca inh conf: cardiac RTF calcium sensitivity inhibition, confirmation; shares compounds with RTF Ca sens inh; reconstituted cardiac thin filaments, calcium sensitivity fluorescence; inhibition, % at 7.15 µM; actives 8% (n = 360); in the data active = inhibition above about 18%
Numbers without * were called inactive; . = not tested or not shown. This is a sample that favours compounds with a hit; in the whole collection about 0.99% have one here.

SMILES | LANA-H2B inh | RTF Ca sens inh | RTF Ca sens act | Keap1-Nrf2 PPI | LANA DNA inh | RTF Ca inh conf
O=C(COc1ccccc1Cl)Nc1ccc2c(c1)OCO2 | -0.4 | 19.3* | -4.6 | -1.2 | -1.2 | -2.6
CCCN(CCC)c1nc(C)cc(C(C#N)c2nc3ccccc3o2)n1 (stereo unspecified) | 2.3 | . | . | . | . | .
CC1CCN(C(=O)COC(=O)CSc2ccc(C(N)=O)cc2[N+](=O)[O-])CC1 | -1.4 | 17.2* | -0.8 | -3.7 | -0.4 | 0.7
CCN(CC)c1ccc(C(=O)O)cc1 | 2.2 | 10.4 | 0.6 | -3.6 | 1.1 | .
Nc1nnc(SCC(=O)N2CCN(c3ccccc3)CC2)n1-c1ccccc1 | 2.0 | 17.7* | -5.7 | -8.1 | 0.9 | -2.2
CCc1ccc(NC(=O)CN(N=Nc2nonc2C)c2nonc2C)cc1 | -0.1 | 26.4* | -0.5 | 1.3 | 1.0 | -3.6
COc1ccccc1CN(C)CC(=O)Nc1ccc(Cl)cc1C(F)(F)F | 2.4 | 17.5* | 2.5 | 0.2 | 0.8 | -2.9
CNC(=O)Oc1ccc2c(c1)[C@]1(C)CCN(C)C1N2C (stereo partly specified) | 1.8 | 17.1* | -0.3 | 0.0 | -0.1 | -3.2
COc1ccc(/C=C/C(=O)N(C)CC(=O)Nc2cccc(F)c2)cc1S(=O)(=O)N1CCCCC1 | . | -1.0 | -6.2 | -4.7 | 1.2 | .
COc1cc(/C=C2\SC(=Nc3ccccc3)N(CCc3c[nH]c4ccccc34)C2=O)ccc1OC(C)C(=O)O (stereo unspecified) | -8.6 | 34.6* | -19.7 | -2.8 | 2.4 | 3.6
COC(=O)[C@]1(C)N[C@H](CN(C)C(C)=O)[C@@H]2C(=O)N(C)C(=O)[C@@H]21 | . | -2.6 | -0.1 | 6.2 | 0.2 | .
CC1(C)Cc2cccc(OCC(O)CN3CCN(c4ccccn4)CC3)c2O1 (stereo unspecified) | . | -6.7 | -7.7 | -3.1 | -0.8 | .
COc1ccccc1-n1c(SCC(=O)Nc2ccc(C)cc2)nc(O)cc1=O | 2.4 | 18.1* | -0.9 | -0.3 | 0.6 | -1.9
CC(=O)OCCn1c(C)[n+](CCOC(C)=O)c2cc(Cl)c(Cl)cc21 | 0.4 | -8.7 | 6.2 | -7.1 | 0.7 | .
Cc1c(C(=O)Nc2ccccc2)cn2c(nc3ccccc32)c1C#N | 5.3 | 5.3 | 5.5 | 0.0 | 2.5 | .
O=c1c2cc(NC(=S)NCCCN3CCC(Cc4ccccc4)CC3)ccc2nc2n1CCCCC2 | -1.4 | -2.1 | 3.2 | -3.5 | -0.5 | .
O=C(O)C(Cc1ccccc1)N1C(=O)/C(=C/C=C/c2ccco2)SC1=S (stereo unspecified) | . | 63.7* | -19.5 | 25.8* | 105.7* | 27.1*
O=C(COc1ccccc1Cl)NCCNC(=O)c1cnccn1 | 1.7 | -2.3 | -2.7 | -3.4 | 0.6 | .
N#CCCn1cc(C(=O)N2CCOCC2)c(-c2ccc3c(c2)OCCO3)n1 | -491.2 | -4.7 | -6.6 | 1.9 | 2.6 | .
Nc1cc2c3c(cccc3c1)C(=O)N(CCN1CCCC1)C2=O | 0.0 | -18.6 | 14.1 | 2.6 | 2.1 | .
Cc1ccc(/C=C/C(=O)Nc2ccc(S(=O)(=O)Nc3onc(C)c3C)cc2)cc1 | 1.9 | 11.2 | -4.8 | -0.3 | -0.2 | .
COc1ccccc1OCC(O)CO (stereo unspecified) | -2.9 | 1.3 | 7.8 | -8.5 | -0.3 | .
CN(C)c1ccc(C(=O)c2ccc(O)cc2O)cc1 | 8.4 | -11.8 | -3.8 | -3.8 | 1.0 | .
O=C(NCc1cccnc1)c1cc(C(=O)C2CC2)c[nH]1 | -6.2 | 21.9* | 5.1 | -0.5 | -0.6 | -2.2
CCOc1ncccc1C(=O)NCc1ccc(OC)c(OC)c1 | 0.2 | 0.4 | -5.5 | -3.7 | -0.5 | .
SMILES | LANA-H2B inh | RTF Ca sens inh | RTF Ca sens act | Keap1-Nrf2 PPI | LANA DNA inh | RTF Ca inh conf
N#CC1=C(N)OC2=C(C(=O)CCC2)C12CCC1(CC2)OCCO1 | -2.1 | 0.5 | 1.6 | 0.0 | 1.2 | .
Cc1ccc(C)c(OCCC(=O)NNC(=O)c2ccccc2)c1 | 0.6 | 17.4* | -2.4 | -3.0 | 0.6 | 0.0
CCOc1ccc(S(=O)(=O)NCCC(=O)N(C)Cc2ccc(C)o2)cc1 | -1.4 | -4.9 | -6.8 | -4.0 | 1.4 | .
CCOC(=O)[C@@H]1[C@H]2COc3ccccc3[C@@H]2N2C(=O)N(c3ccc(F)cc3)C(=O)[C@@]12C | 4.3 | 5.5 | 4.6 | -4.7 | -0.5 | .
CCOc1ccc(C2C(C(=O)c3cccs3)=C(O)C(=O)N2Cc2cccnc2)cc1 (stereo unspecified) | 3.1 | 18.8* | 6.4 | -2.4 | 0.6 | 0.5
COc1ccc(NC(=O)CC23CC4CC(CC(C4)C2)C3)cn1 | -1.9 | 17.3* | 0.0 | -3.0 | -0.3 | 2.2
O=C(NCCCN1CCN(Cc2ccccc2)CC1)C1CCN(S(=O)(=O)N2CCC3(CC2)OCCO3)CC1 | -2.7 | 17.6* | -5.8 | -2.6 | -1.7 | 2.7
Cc1cc(S(=O)(=O)Nc2ccc(C(=O)NCC3CCCO3)cc2)ccc1F (stereo unspecified) | 4.9 | . | . | . | . | .
Cc1ccccc1Nc1nc(N)nc(CCl)n1 | -3.0 | 5.5 | -3.2 | 2.2 | -7.1 | .
O=C(Nc1nnc(-c2ccccc2)o1)Nc1ccc(F)cc1F | -1.1 | 17.3* | -7.4 | 1.4 | 1.0 | 4.5
COc1ccc(Cl)cc1NC(=O)C(C)N(C)Cc1ccc(C(F)(F)F)cc1 (stereo unspecified) | -6.3 | 17.6* | 2.7 | -2.1 | 0.8 | -1.4
Cc1ccc(-n2c(SCC(=O)Nc3ccc4c(c3)OCCO4)nnc2-c2ccco2)cc1 | 0.4 | 17.4* | 1.2 | -0.9 | -0.8 | -2.5
NC(=S)Nc1nc2ccccc2s1 | -2.8 | 19.0* | -5.7 | 1.7 | 0.5 | -5.3
CCc1ccc(OCC(=O)Nc2ccc(S(=O)(=O)N3CCCC3)cc2)c(Br)c1 | 3.2 | -8.8 | 1.5 | 0.3 | -4.3 | .
CC(C)(C)n1nnnc1C(c1cccc(C#N)c1)N1CCCCCC1 (stereo unspecified) | 1.1 | 23.1* | -4.4 | -2.6 | -0.9 | -1.5
CCOC(=O)c1cnc2ccc(Br)cc2c1NCCO | -1.9 | -3.7 | 3.6 | 0.6 | -2.3 | .
Cn1c(Cn2cnc([N+](=O)[O-])n2)nnc1SCC(=O)Nc1ccccc1 | 1.8 | 17.1* | -1.3 | 0.5 | 0.8 | -1.0
COc1ccc(C2=CC3=C(Br)C(=O)C(C)(OC(=O)c4cccs4)C(=O)C3=CO2)cc1 (stereo unspecified) | -1.1 | 19.8* | -18.5 | -4.3 | 3.6 | 0.3
CC1=CC(C)C(C(=O)O)C(C(=O)N2CCN(C)CC2)C1 (stereo unspecified) | -2.1 | -5.5 | -5.0 | -2.5 | -0.8 | .
O=C(Nc1cccnc1)c1cc(-c2ccccc2O)on1 | -4.6 | 2.1 | -4.8 | -3.8 | -0.2 | .
CCc1ccc(OCC(=O)NNC(=O)c2nn(CC)c(=O)c3ccccc23)cc1 | 7.1 | 17.7* | -3.3 | -3.8 | 0.5 | -7.7
